Reference: the supplement of paper PMC6124720

System: Pseudogymnoascus destructans 20631-21
Test: growth activity index (DuctApe, 0 = no growth, 9 = maximal growth) (index 0-9); higher = more fungal growth (less inhibition), active = 0 or less; extreme values may be limits of the assay
Conditions: temperature: 13 °C, YPD
[1] = concentration level (1-4, increasing; Biolog proprietary): 1
[2] = concentration level (1-4, increasing; Biolog proprietary): 2
[3] = concentration level (1-4, increasing; Biolog proprietary): 3
[4] = concentration level (1-4, increasing; Biolog proprietary): 4

Measured: growth activity index
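Also: biolog Phenotype Microarray plates PM21–25, OD595 followed daily over 11 days, growth curves converted to index, mean of two independent experiments.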

C[C@@H]1C[C@@H]([C@H](O)CC2CC(=O)NC(=O)C2)C(=O)[C@@H](C)C1 [Cycloheximide] (Biolog plate: PM22)
inactive: [1] 5 | [2] 4 | [3] 4.33 | [4] 4.33

N#CO [Sodium Cyanate] (Biolog plate: PM23)
inactive: [1] 5 | [2] 4.67 | [3] 4.33 | [4] 4.67

CC1C=CC=CCCC=CC=CC=CC=CC(OC2OC(C)C(O)C(N)C2O)CC2OC(O)(CC(O)C(O)CCC(O)CC(O)CC(O)CC(=O)OC(C)C(C)C1O)CC(O)C2C(=O)O (stereo unspecified) [Nystatin] (Biolog plate: PM21)
active: [2] 0 | [3] 0 | [4] 0
inactive: [1] 1.75

[Cl][Cd][Cl] [Cadmium Chloride] (Biolog plate: PM23)
inactive: [1] 4.33 | [2] 2 | [3] 0.667
active: [4] 0

[Cl][Cr]([Cl])[Cl] [Chromium (III) chloride] (Biolog plate: PM23)
inactive: [1] 5.33 | [2] 4 | [3] 2 | [4] 3.33

Nc1ncn[nH]1 [3-Amino-1,2,4-triazole] (Biolog plate: PM22)
active: [1] 0 | [2] 0 | [3] 0 | [4] 0

O=[Se](=O)([O-])[O-].[Na+].[Na+] [Sodium Selenate] (Biolog plate: PM23)
inactive: [1] 5 | [2] 4 | [3] 2.67 | [4] 3

N.N.[Cl][Pt][Cl] [Cisplatin] (Biolog plate: PM24)
inactive: [1] 5 | [2] 4.67 | [3] 4 | [4] 4

O=[Se]([O-])[O-].[Na+].[Na+] [Sodium Selenite] (Biolog plate: PM21)
inactive: [1] 6 | [2] 5.25 | [3] 6 | [4] 4.75

C[n+]1ccc(-c2cc[n+](C)cc2)cc1 [Methyl viologen] (Biolog plate: PM24)
active: [2] 0
inactive: [1] 1 | [3] 0.333 | [4] 0.667

CN(CC[C@H](N)CC(=O)N[C@H]1C=C[C@H](n2ccc(N)nc2=O)O[C@@H]1C(=O)O)C(=N)N [Blasticidin S] (Biolog plate: PM24)
inactive: [1] 4.67 | [2] 4.33 | [3] 4 | [4] 4

CNC1CC(N)C(O)C(OC2OC(CO)C(O)C3OC4(OC(C(N)CO)C(O)C(O)C4O)OC23)C1O (stereo unspecified) [Hygromycin B] (Biolog plate: PM25)
active: [4] 0
inactive: [1] 2.67 | [2] 2 | [3] 1

[K+].[K+].[O]=[Cr](=[O])([O-])[O-] [Potassium Chromate] (Biolog plate: PM24)
inactive: [1] 3.33 | [2] 4 | [3] 4 | [4] 4.33

O=[As][O-].[Na+] [Sodium Arsenite] (Biolog plate: PM23)
inactive: [1] 4 | [2] 4.67 | [3] 4.33 | [4] 5

CCCC1COC(Cn2cncn2)(c2ccc(Cl)cc2Cl)O1 (stereo unspecified) [Propiconazole] (Biolog plate: PM24)
inactive: [1] 4.67 | [2] 2 | [3] 1 | [4] 0.333

[Na+].[Na+].[O]=[Cr](=[O])([O-])[O][Cr](=[O])(=[O])[O-] [Sodium Dichromate] (Biolog plate: PM21)
inactive: [1] 4.25 | [2] 5 | [3] 5 | [4] 4.25

[N-]=[N+]=[N-] [Sodium Azide] (Biolog plate: PM23)
inactive: [1] 2.67 | [2] 1 | [4] 0.333
active: [3] 0

[N-]=[N+]=CC(=O)OC[C@H](N)C(=O)O [Azaserine] (Biolog plate: PM22)
inactive: [1] 5 | [2] 4.33 | [3] 4.67 | [4] 4.67

CCCCC(C#N)(Cn1cncn1)c1ccc(Cl)cc1 (stereo unspecified) [Myclobutanil] (Biolog plate: PM22)
active: [3] 0 | [4] 0
inactive: [1] 5.33 | [2] 0.667

O=[As]([O-])([O-])[O-].[Na+].[Na+].[Na+] [Sodium Arsenate] (Biolog plate: PM22)
inactive: [1] 4.67 | [2] 4.33 | [3] 4 | [4] 2

CCCCCCCCCCCCCCCC[n+]1ccccc1 [Cetylpyridinium chloride] (Biolog plate: PM21)
active: [2] 0 | [3] 0 | [4] 0
inactive: [1] 5.25

Nc1ccncc1 [4-Aminopyridine] (Biolog plate: PM25)
inactive: [1] 4.67 | [2] 4 | [3] 4.33 | [4] 1.33

[O-][I+3]([O-])([O-])O [Sodium metaperiodate] (Biolog plate: PM23)
inactive: [1] 2 | [2] 2 | [3] 4.33 | [4] 5

[Cl][Ni][Cl] [Nickel chloride] (Biolog plate: PM21)
inactive: [1] 5 | [2] 4.25 | [3] 4.5 | [4] 5
